Source: PubChem BioAssay AID1053125 (Broad Institute, 2014)
Entries with a potency or affinity are not part of this list. Values without a mark were called inactive.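 How the source made its calls: active means viability loss whose fitted half-maximal concentration is at most twice the top valid tested dose; inconclusive means flat curve with 30 to 70% loss, or poor fit; inactive means the rest.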

Assay: HepG2 cell cytotoxicity, dose response, cytotoxicity control, ATP luminescence, cherry-pick, set 6 (AID 1053125)
Conditions: HepG2 viability, ATP luminescence (CellTiter-Glo), 72 h; series mostly up to 26 µM; activity change, negative = cytotoxicity: at the top concentration

Q: Which “activity change, negative = cytotoxicity” value does the source give for `Cc1oc(/N=C/c2ccc(F)cc2)c(C#N)c1C` here?
A: -4.78%

Q: For `CCCOc1ccccc1/C=C1\SC(N)=NC1=O`, which “activity change, negative = cytotoxicity” value is on record?
A: -8.75%

Q: Which “activity change, negative = cytotoxicity” value does the source give for `COc1cc(/C=C(\C#N)C(=O)NC(C)C)cc(Cl)c1O` here?
A: -4.17%

Q: For `Cc1ccc(O)c(NC(=S)NC(=O)COc2ccc(Br)cc2)c1`, which “activity change, negative = cytotoxicity” value is on record?
A: 13.5%

Q: For `CC(C)(C)c1csc(N/N=C/c2ccc(O)cc2)n1`, which “activity change, negative = cytotoxicity” value is on record?
A: 41.1%

Q: For `COc1cc(C(c2c(C(=O)O)[nH]c3ccccc23)c2c(C(=O)O)[nH]c3ccccc23)ccc1OCc1ccccc1`, which “activity change, negative = cytotoxicity” value is on record?
A: -14.1%

Q: For `CCOC(=O)c1c2ccc(OCC(=O)NN)cc2n2ccccc12`, which “activity change, negative = cytotoxicity” value is on record?
A: -9.3%

Q: For `Cc1ccc2nc3c(cc(S(=O)(=O)c4ccccc4)c(=N)n3Cc3ccco3)c(=O)n2c1`, which “activity change, negative = cytotoxicity” value is on record?
A: -15.1%

Q: Which “activity change, negative = cytotoxicity” value does the source give for `CCN1C(=O)c2cccc3c(S(=O)(=O)N(C)C)ccc1c23` here?
A: -11.1%

Q: Which “activity change, negative = cytotoxicity” value does the source give for `CCCCn1nc(NC(=O)c2cccs2)c2cc3cc(OC)ccc3nc21` here?
A: -14%

Q: For `CC1CC(C)CN(CCCNC(=O)CCC(=O)N2CC(C)Oc3ccccc32)C1` (centres undefined), which “activity change, negative = cytotoxicity” value is on record?
A: -6.78%

Q: For `N#Cc1c2ccc(OCC(N)=O)cc2n2ccccc12`, which “activity change, negative = cytotoxicity” value is on record?
A: -3.56%

Q: For `CCCN1CCc2c(sc(NC(=O)C3CCN(S(=O)(=O)c4cccs4)CC3)c2C(N)=O)C1`, which “activity change, negative = cytotoxicity” value is on record?
A: -10.9%

Q: With `N=c1oc2cc(O)ccc2cc1C(=O)Nc1ccc(Br)cc1` as the compound, how does the “activity change, negative = cytotoxicity” value read?
A: -15.2%

Q: With `CCC(Sc1nc(N)c(NC(=O)c2ccc(OC)cc2)c(=O)[nH]1)C(=O)O` (centres undefined) as the compound, how does the “activity change, negative = cytotoxicity” value read?
A: -11.7%

Q: For `CC(=O)NNc1cc(N2CCOCC2)nc(N2CCOCC2)n1`, which “activity change, negative = cytotoxicity” value is on record?
A: 6.7%

Q: With `Cc1ccc(-c2nc3ccsc3c(=O)[nH]2)cc1` as the compound, how does the “activity change, negative = cytotoxicity” value read?
A: -13.5%

Q: For `COc1ccc(C(=O)c2sc3nc(-c4ccc(OC)cc4)ccc3c2N)cc1`, which “activity change, negative = cytotoxicity” value is on record?
A: -0.796%

Q: With `C=CCc1c(O)c(CC)cc2c(C)cc(=O)oc12` as the compound, how does the “activity change, negative = cytotoxicity” value read?
A: -9.42%

Q: Which “activity change, negative = cytotoxicity” value does the source give for `CC(C)N1CCc2c(sc(NC(=O)Cc3ccccc3)c2C#N)C1` here?
A: 8.38%

Q: Which “activity change, negative = cytotoxicity” value does the source give for `Cc1cccn2c(=O)c3cc(C(=O)NCc4ccco4)c(=N)n(CCc4ccccc4)c3nc12` here?
A: 1.38%

Q: With `COc1ccccc1C(=O)c1cc2ccc(O)cc2oc1=O` as the compound, how does the “activity change, negative = cytotoxicity” value read?
A: -11%

Q: For `O=[N+]([O-])c1cccc(-c2n[nH]c(=S)n2-c2ccc(Br)cc2)c1`, which “activity change, negative = cytotoxicity” value is on record?
A: -13.9%

Q: For `Cc1c(O)ccc2cc(S(=O)(=O)c3ccccc3)c(=O)oc12`, which “activity change, negative = cytotoxicity” value is on record?
A: -11.2%

Q: With `C/C(=N\NC(=O)CC#N)c1cc2ccc(O)cc2oc1=O` as the compound, how does the “activity change, negative = cytotoxicity” value read?
A: 2.89%

Q: Which “activity change, negative = cytotoxicity” value does the source give for `COc1ccc(C2CC(c3cccs3)=NN2c2nc(C)c(C(C)=O)s2)cc1OC` (centres undefined) here?
A: -14.8%

Q: With `O=C1c2ccccc2S(=O)(=O)c2cc(N3CCC(C(=O)N4CCCCC4)CC3)ccc21` as the compound, how does the “activity change, negative = cytotoxicity” value read?
A: -6.38%

Q: Which “activity change, negative = cytotoxicity” value does the source give for `CC(C)OCCCn1c(=N)c(C(N)=S)cc2c(=O)n3ccccc3nc21` here?
A: -3.52%

Q: Which “activity change, negative = cytotoxicity” value does the source give for `COCCN1C=C(C(=O)OC)C(c2ccc(Cl)cc2)C(C(=O)OC)=C1` here?
A: -14.3%

Q: With `O=C(c1ccc(F)cc1)C1CCN(C(=O)Nc2ccccc2Cl)CC1` as the compound, how does the “activity change, negative = cytotoxicity” value read?
A: -1.49%

Q: For `CCOc1ccc(NC(=O)CN(C)C(=O)CCCNC(=O)c2ccc(Cl)cc2)cc1OCC`, which “activity change, negative = cytotoxicity” value is on record?
A: -7.49%

Q: Which “activity change, negative = cytotoxicity” value does the source give for `CCN(CC)c1ccc2cc(C#N)c(=O)oc2c1` here?
A: 3.25%

Q: For `Cc1cc(-c2ccccc2)c2ccc(NC(=O)C(C)(C)C)nc2n1`, which “activity change, negative = cytotoxicity” value is on record?
A: -0.045%

Q: For `CCc1cccc(C)c1NC(=S)NCc1ccc2c(c1)cc(C)n2C`, which “activity change, negative = cytotoxicity” value is on record?
A: 9.93%
